Compound activity (PubChem)
Only some compounds are listed: those with a hit (about 5.3% of all), similar ones and a draw of the others.
KDM4E inh = blocks human JMJD2E demethylase activity. JMJD2E catalytic domain, FDH-coupled NADH fluorescence (FDH is formaldehyde dehydrogenase). Potency, µM (highest dose often 57.1 µM), for inactives: at the top dose activity change, negative = inhibition, actives largely listed as inhibitors. 230,000 compounds, 1.6% hits; active = well fitted inhibition curve with a large enough effect, not every such curve was filed as active; inconclusive = small, poorly fitted or top-dose-only effect, or another doubt; inactive = no such curve, though single readings can be large or run the other way;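 note: potency is the fitted concentration of half-maximal effect; 0% = wells with enzyme and -100% = buffer wells without enzyme; nearly all actives have a fitted effect of over 50% in size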
Target sequence (B2RXH2 1-337 limits assumed): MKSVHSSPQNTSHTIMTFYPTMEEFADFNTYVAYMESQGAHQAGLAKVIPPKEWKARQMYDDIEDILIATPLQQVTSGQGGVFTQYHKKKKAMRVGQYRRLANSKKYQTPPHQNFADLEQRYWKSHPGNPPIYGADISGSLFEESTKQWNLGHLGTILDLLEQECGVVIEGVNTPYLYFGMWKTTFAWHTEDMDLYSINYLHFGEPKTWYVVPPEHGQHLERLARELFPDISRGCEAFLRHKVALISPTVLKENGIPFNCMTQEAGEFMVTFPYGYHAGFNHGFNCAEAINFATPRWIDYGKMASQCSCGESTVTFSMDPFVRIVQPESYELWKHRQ
Coupling enz = coupling enzyme interference in Giardia aldolase counter-screen; 290,000 compounds, 0.67% hits; AID 2472; activity change, negative = inhibition, % at 58.2 µM, hits read low; coupling enzyme system counterscreen, AmpLite Red fluorescence; in the data active = activity change below about -30%
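Compounds tested against the coupling enzymes alone at 57.5 uM final; readout was AmpLite Red fluorescence (525/598 nm) after 20 min at RT.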
Sfp PPTase inh = Sfp phosphopantetheinyl transferase inhibition; Biochemical Sfp PPTase activity, qHTS; 310,000 compounds, 3.5% hits; Potency, µM, for inactives: largest response in the series, negative = inhibition, actives largely listed as inhibitors; Q9F4F7;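 note: the enzyme is Sfp with the accession as filed and its product quenches rhodamine fluorescence; potency is the fitted concentration of half-maximal effect; 0% = enzyme reaction without inhibitor and -100% = no enzyme wells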
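Fluorescence-quenching assay: 15 nM Sfp-PPTase preincubated 15 min at room temperature with compound, then 5 uM rhodamine-CoA and 12.5 uM BHQ-2-labelled YbbR peptide added. Fluorescence (ex 525/em 598 nm) read at start and after 30 min; difference gives rate.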
Tau ThT inhib = tau fibrillization inhibition (ThT binding); recombinant tau K18 P301L, heparin-induced fibrillization, ThT fluorescence; P10636; Potency, µM (doses to about 57.4 µM), for inactives: top-dose activity, negative = inhibition, most hits filed as inhibitors; 270,000 compounds, 2.1% hits; note: potency is the fitted concentration of half-maximal effect; nearly all actives have a fitted effect of over 55% in size
Target sequence (P10636 561-689 P618L limits assumed): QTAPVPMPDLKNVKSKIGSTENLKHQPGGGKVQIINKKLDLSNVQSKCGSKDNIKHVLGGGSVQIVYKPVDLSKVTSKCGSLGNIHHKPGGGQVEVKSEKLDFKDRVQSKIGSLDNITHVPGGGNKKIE
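Using a mix of unlabeled (15 uM) and Alexa 594-labeled (0.24 uM) tau K18 P301L, heparin-triggered fibrillization over 6 hr at 37 C was scored by ThT fluorescence.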
Tau fluor cs = counter-screen for tau fibril formation inhibitors | AID 1463 | tau K18 P301L Alexa594 fluorescence, heparin fibrillization | 280,000 compounds, 0.93% hits | Potency, µM (top dose mostly 57.7 µM), for inactives: at the highest dose activity change, negative = decrease; note: potency is the fitted concentration of half-maximal effect; nearly all actives have a fitted effect of over 55% in size
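Human K18 P301L tau (15 uM unlabeled plus 0.24 uM Alexa 594-labeled, final) in 100 mM sodium acetate pH 7 was mixed with compound and 20 uM heparin and incubated 6 hr at 37 C.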
Tau FP inhib = blocks human tau fibril formation measured by polarization; K18 P301L tau heparin fibrillization, Alexa594 FP, 6 h; Potency, µM (top dose mostly 57.7 µM), inactives show at the highest dose activity, negative = inhibition, hits mostly inhibitors; 280,000 compounds, 0.39% hits; note: potency is the fitted concentration of half-maximal effect; nearly all actives have a fitted effect of over 55% in size
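Heparin (20 uM) drove fibril formation of recombinant tau K18 P301L, 15 uM unlabeled with 0.24 uM Alexa 594 label, for 6 hr at 37 C in 100 mM sodium acetate pH 7. Fluorescence polarization (555/632 nm) read 1 hr after 30 uM ThT.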
An asterisk follows results filed as active; ? = inconclusive; nt = not tested or not shown; ! = a repeat was not active; [ ] = remark or other dose. Unless noted, calls come from the whole dose curve; as a rule, active = well fitted curve in the direction sought with a large enough effect; inconclusive = small, poorly fitted or top-dose-only effect, or another doubt; inactive = no such curve, though single readings can be large; an effect the other way counts as inactive or inconclusive. Unless noted, % is set by controls: 0 for no effect and ±100 for the full control effect.

SMILES | KDM4E inh | Coupling enz | Sfp PPTase inh | Tau ThT inhib | Tau fluor cs | Tau FP inhib
Cc1ccc(/C=C2/CNC/C(=C\c3ccc(C)cc3)C2=O)cc1 | nt | 1 | -5% | nt | nt | nt
CCCc1nc2sc3ccccc3c(=O)c2c(=O)n1Cc1ccco1 | 3% | -1 | 28µM* | -9% | -22% | -6%
COc1ccc2ccccc2c1/C=N/N1C(=O)CSC1=S | -19% | -25 | ? | 11µM* | -29% | -11%
Oc1ccc(N2CCN(Cc3c(-c4ccccc4)nc4ccccn34)CC2)cc1 | nt | 1 | 25µM* | nt | nt | nt
O=C(Cn1ncc2c1-c1ccccc1OC2)N1CCc2ccccc21 | -8% | 3 | 15% | -3% | -10% | -7%
Cc1ccc(C)n1-c1nnc(N2CCCC(C(=O)Nc3ccc(C(C)C)cc3)C2)s1 (centres undefined) | nt | nt | nt | -14% | -13% | -16%
Cc1ccc2nc(NC(=S)NC(=O)c3cccs3)sc2c1 | 2% | -2 | 13% | ? | -21% | -6%
Cc1cc(C(F)(F)F)nc(SCC(=O)NC2=NC(=O)C(C)S2)n1 (centres undefined) | -6% | -1 | -42% | ? | -11% | ?
O=C(NCCCN1CCCC1=O)c1ccc2c(=O)n(Cc3ccco3)c(=S)[nH]c2c1 | -5% | 0 | 35µM* | -18% | -9% | -1%
Cc1ccc(C(=O)N2CCSC2=S)cc1 | -2% | -4 | 15% | ? | -4% | 3%
FC(F)Oc1ccc(/C=N/n2c(Cc3ccc(Br)cc3)n[nH]c2=S)cc1 | nt | -1 | 18µM* | nt | nt | nt
CCSc1nc2sc3c(c2c(=O)[nH]1)CCCC3 | -9% | -2 | 9% | -10% | -1% | -11%
[O-]/C(=C(\C(=S)Nc1cccc2ccccc12)[n+]1ccccc1)c1ccc(OC(F)F)cc1 | ? | -41* | 45µM* | ? | -27% | -9%
O=[N+]([O-])c1cccc(/C=C/c2nc(C=Nc3ccc4ccccc4c3)c(O)o2)c1 | -2% | -1 | -5% | 2µM* | -15% | -3%
CC(C)(C)C1CCc2c(sc(N)c2C(N)=O)C1 (centres undefined) | ? | -19 | 50µM* | ? | -17% | ?
Nc1c(S(=O)(=O)c2ccccc2)c2nc3ccccc3nc2n1/N=C/c1ccco1 | ? | -4 | -9% | 28µM* | ? | -8%
CCOC(=O)c1ccc2c(c1)N(C)C(=O)c1ccccc1S2 | nt | 4 | -5% | nt | nt | nt
COc1cc(NC(=O)Cn2c(=O)n(C(C)C)c(=O)c3oc4ccccc4c32)cc(OC)c1 | nt | nt | nt | 7% | -28% | ?
Cn1nc(C(=O)Nc2c(-c3ccccc3)nc3sccn23)c2ccccc2c1=O | 0% | -2 | 40µM* | -14% | -26% | ?
COc1ccc(CCNC(=O)C(=O)NCC(c2ccco2)S(=O)(=O)c2ccc(F)cc2)cc1 (centres undefined) | nt | nt | nt | -2% | -9% | -8%
O=C(O)c1cccc(-c2ccc(/C=N/Nc3ccc([N+](=O)[O-])cc3)o2)c1 | ? | -13 | 0% | nt | 16µM*[quencher] | -9%
Cc1ccc(OCCSc2nc3ccc(NC(=O)c4ccc(F)cc4)cc3s2)cc1 | nt | nt | nt | -11% | -1% | -11%
Nc1cnccc1C(=O)O | 0.63µM* | -51* | 25µM* | ? | -13% | ?
CC(=O)N(Cc1ccc(F)cc1)C1=C(NCc2ccccc2)C(=O)c2ccccc2C1=O | ? | -55* | -3% | 28µM* | ? | -5%
CC(=O)c1ccc(-c2cc(C3C4C=CCC(C)C4C(=O)N3Cc3ccccc3)ccc2F)cc1 (centres undefined) | nt | -1 | -16% | nt | nt | nt
SMILES | KDM4E inh | Coupling enz | Sfp PPTase inh | Tau ThT inhib | Tau fluor cs | Tau FP inhib
COc1ccc(S(=O)(=O)n2nc(C)c(S(=O)(=O)N3CCCCCC3)c2C)cc1C | nt | nt | nt | -1% | -1% | -1%
Cc1cccc(C#Cc2ccccc2)n1 | 13µM*! | 0 | 50µM*! | -7% | -5% | -4%
Cc1ccc(C(=O)NCCSc2c[nH]c3ccccc23)cc1C | nt | nt | nt | ? | 16µM*[quencher] | 6%
CC1Cc2nc(SCC(=O)NC3CCCCC3)n(C)c(=O)c2S1 (centres undefined) | ? | 0 | 20µM* | ? | -6% | -3%
CCN(CC)S(=O)(=O)c1cccc(C(=O)N/N=C/c2ccc(N3CCOCC3)cc2)c1 | 20% | 1 | 8% | -17% | -18% | 7%
CCN(CC)CCN(C(=O)c1ccc2ncsc2c1)c1nc2cc3c(cc2s1)OCO3 | nt | -4 | 35µM* | nt | nt | nt
O=[N+]([O-])c1ccc(/C=N/n2c(COc3ccccc3)n[nH]c2=S)cc1 | -13% | 11 | -11% | ? | -18% | 4%
Cc1ccc(S(=O)(=O)N(c2ccccc2)C2CCS(=O)(=O)C2)cc1 (centres undefined) | 3% | 2 | 10% | -9% | 3% | 7%
N#Cc1c(C(F)(F)F)cc(-c2cccs2)nc1SCc1ccc(Cl)nc1 | ? | -2 | 22µM* | -7% | -13% | -5%
O=C(CCCn1c(=O)c2sccc2n(Cc2c(F)cccc2Cl)c1=O)NCc1ccccc1 | nt | nt | nt | -15% | -19% | -2%
Cc1ccc(C(=O)/C=C/C(=O)O)cc1 | -14% | 6 | 13µM* | ? | -10% | ?
CC(C)CSc1nnc(-c2ccccc2)c(-c2ccccc2)n1 | nt | nt | nt | -10% | -15% | -14%
NCC(=O)N[C@@H](CCCN=C(N)N)C(=O)NCC(=O)N[C@@H](CC(=O)O)C(=O)N[C@@H](CO)C(=O)O | nt | 0 | 21% | nt | nt | nt
CC1=C(C(=O)Nc2cccnc2)C(c2ccccc2)n2nc(SCc3ccccc3Cl)nc2N1 (centres undefined) | nt | nt | nt | -7% | -10% | -15%
C/C(CCC1CC(C)(C)OC1=O)=N\NC(N)=S (centres undefined) | 0% | -2 | 45µM* | -2% | -2% | -1%
